Records with an inconclusive call do not appear. A call without a number means that no potency is given here. Calls of active or inactive are those of the source. Calls follow the shape of the dose curve; as a rule, active = well fitted cell-killing curve with a large enough effect in the repeat runs; inconclusive = weak or mixed curves, or effect the other way; inactive = flat fitted curve, though single readings scatter.

One experiment can be described thus: qHTS assay to identify small molecule antagonists of the estrogen receptor alpha (ER-alpha) signaling pathway using the BG1 cell line in the presence of 0.1 nM 17-beta-estradiol - cell viability counter screen (AID 1259241). Also: nearly all actives have a fitted effect of over 40% in size. Particulars: VM7Luc4E2 (BG1) viability, CellTiter-Fluor protease, 22 h, 0.1 nM estradiol agonist added; series mostly up to 92.4 µM; activity change, negative = cytotoxicity: at the top concentration. The method in brief:
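The cell line endogenously expresses full-length ER-alpha and carries four EREs driving luciferase. Cells are cultured 5 days hormone-free, treated 22 hr with compounds and 0.1 nM estradiol, then viability is read by fluorescence.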
In the case of `N[C@@H](Cc1c[nH]c2ccc(O)cc12)C(=O)O`, the Potency result is “inactive”.
Same read-out and setting: the value for `COC(=O)C1CCC(C(=O)OC)CC1` (stereo not given) was “inactive”.
Still for that read-out and setting: next, `CCCCCCCCCCCCCCCCCC(=O)OCC(O)CO` (stereo not given): “inactive”.
Same read-out and setting: next, `C/C=C/c1ccc(O)c(OC)c1`: “inactive”; `COC(=O)c1ccc(C=O)cc1`: “inactive”.
On to `CCCCOC(=O)CCCCCCCCC(=O)OCCCC`, for which the Potency result was “inactive”.
In the case of `O=C(O)CN(CC(=O)O)CC(=O)O`, the Potency result was “inactive”.
On to `CCN1CCCC1=O`, for which the Potency result is “inactive”.
As for `O=C(O)CCCCC1CCSS1` (stereo not given), the Potency entry was “inactive”.
Still for that read-out and setting: the value for `COC1=CC(=O)C[C@@H](C)[C@]12Oc1c(Cl)c(OC)cc(OC)c1C2=O` was “inactive”.
On to `NC(N)=NC(N)=NCCc1ccccc1`, for which the Potency entry is “inactive”.
The same measure, in the same setting: the value for `COC(=O)c1ccc(O)cc1` was “inactive”; that for `Oc1cccc(O)c1` was “inactive”; that for `CC1=NN(c2ccccc2)C(=O)C1` was “inactive”.
The same measure, in the same setting: the value for `CC(=O)CCC(C)C` was “inactive”; that for `CC(=O)/C=C/C1=C(C)CCCC1(C)C` was “inactive”.
On the same count and under the same terms, the value for `CC(C)(C)NCC(O)c1ccc(O)c(CO)c1` (stereo not given) was “inactive”.
As for `Cc1c(N(C)C)c(=O)n(-c2ccccc2)n1C`, the Potency result is “inactive”.
The same measure, in the same setting: next, `CC(=O)OC/C=C(C)/C=C/C=C(C)/C=C/C1=C(C)CCCC1(C)C`: “inactive”.
`Cc1cnc(NC(=O)C2=C(O)c3ccccc3S(=O)(=O)N2C)s1`: the “activity change, negative = cytotoxicity” value is -4.74% [at 42.5 µM] (inactive).
For `C[C@]12C=CC(=O)C=C1CC[C@@H]1[C@@H]2C(=O)C[C@@]2(C)[C@H]1CC[C@]2(O)C(=O)CO`, the Potency entry was “inactive”.
The same measure, in the same setting: next, `CN(C)C=O`: “inactive”.
On the same count and under the same terms, the value for `Cc1cccc2ccccc12` was “inactive”; that for `C[C@]12C[C@H](O)[C@H]3[C@@H](CCC4=CC(=O)CC[C@@]43C)[C@@H]1CC[C@@H]2C(=O)CO` was “inactive”; that for `CC(C)Cc1ccc(C(C)C(=O)O)cc1` (stereo not given) was “inactive”.
On the same count and under the same terms, next, `Cc1ccc(O)c(-n2nc3ccccc3n2)c1`: “inactive”; `CC(C)(C)CC(C)(C)c1ccc(O)c(-n2nc3ccccc3n2)c1`: “inactive”; `C=C(C)OC(C)=O`: “inactive”.
On to `OCCCc1ccccc1`, for which the Potency entry was “inactive”.
Consider `C=CCOC(=O)CC(C)C`, for which the Potency result was “inactive”.

A further experiment can be described thus: qHTS assay to identify small molecule antagonists of the androgen receptor (AR) signaling pathway using the MDA cell line in the presence of 0.5 nM R1881 - cell viability counter screen (AID 1259242). Also: nearly all actives have a fitted effect of over 45% in size. Particulars: MDA-kb2 viability, CellTiter-Fluor protease fluorescence, 16 h; series mostly up to 92.4 µM; viability change, negative = cytotoxic: at the top concentration. The method in brief: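 MDA-kb2 cells (MMTV-luciferase, AR/GR responsive) were treated with compounds plus 0.5 nM R1881 (final) for 16 hr at 37C, 0% CO2. Viability was then read in the same wells as live-cell protease fluorescence (CellTiter-Fluor, 30 min).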
On the technique in general: In qHTS, concentration-response curves come from the screen itself.
For the molecule `N[C@@H](Cc1c[nH]c2ccc(O)cc12)C(=O)O`, the Potency result was “inactive”.
On the same count and under the same terms, the value for `COC(=O)C1CCC(C(=O)OC)CC1` (stereo not given) was “inactive”; that for `CCCCCCCCCCCCCCCCCC(=O)OCC(O)CO` (stereo not given) was “inactive”.
Same read-out and setting: next, `C/C=C/c1ccc(O)c(OC)c1`: “inactive”; `COC(=O)c1ccc(C=O)cc1`: “inactive”.
As for `CCCCOC(=O)CCCCCCCCC(=O)OCCCC`, the Potency result is “inactive”.
Still for that read-out and setting: next, `O=C(O)CN(CC(=O)O)CC(=O)O`: “inactive”; `CCN1CCCC1=O`: “inactive”; `O=C(O)CCCCC1CCSS1` (stereo not given): “inactive”.
Still for that read-out and setting: next, `COC1=CC(=O)C[C@@H](C)[C@]12Oc1c(Cl)c(OC)cc(OC)c1C2=O`: “inactive”.
On to `NC(N)=NC(N)=NCCc1ccccc1`, for which the “viability change, negative = cytotoxic” value was -16.9% [at 42.5 µM] (inactive).
`COC(=O)c1ccc(O)cc1`: the Potency result is “inactive”.
Same read-out and setting: next, `Oc1cccc(O)c1`: “inactive”; `CC1=NN(c2ccccc2)C(=O)C1`: “inactive”; `CC(=O)CCC(C)C`: “inactive”.
Still for that read-out and setting: the value for `CC(=O)/C=C/C1=C(C)CCCC1(C)C` was “inactive”; that for `CC(C)(C)NCC(O)c1ccc(O)c(CO)c1` (stereo not given) was “inactive”.
The same measure, in the same setting: the value for `Cc1c(N(C)C)c(=O)n(-c2ccccc2)n1C` was “inactive”; that for `CC(=O)OC/C=C(C)/C=C/C=C(C)/C=C/C1=C(C)CCCC1(C)C` was “inactive”; that for `Cc1cnc(NC(=O)C2=C(O)c3ccccc3S(=O)(=O)N2C)s1` was “inactive”.
Regarding `C[C@]12C=CC(=O)C=C1CC[C@@H]1[C@@H]2C(=O)C[C@@]2(C)[C@H]1CC[C@]2(O)C(=O)CO`, the Potency entry was “inactive”.
Regarding `CN(C)C=O`, the Potency result is “inactive”.
Turning to `Cc1cccc2ccccc12`, the Potency result was “inactive”.
Turning to `C[C@]12C[C@H](O)[C@H]3[C@@H](CCC4=CC(=O)CC[C@@]43C)[C@@H]1CC[C@@H]2C(=O)CO`, the Potency result is “inactive”.
On the same count and under the same terms, next, `CC(C)Cc1ccc(C(C)C(=O)O)cc1` (stereo not given): “inactive”; `Cc1ccc(O)c(-n2nc3ccccc3n2)c1`: “inactive”.
In the case of `CC(C)(C)CC(C)(C)c1ccc(O)c(-n2nc3ccccc3n2)c1`, the Potency result was “inactive”.
The same measure, in the same setting: next, `C=C(C)OC(C)=O`: “inactive”.
Still for that read-out and setting: the value for `OCCCc1ccccc1` was “inactive”.
The same measure, in the same setting: next, `C=CCOC(=O)CC(C)C`: “inactive”.

These data come from PubChem BioAssay (Tox21).
